Source: the supplement of paper PMC11732987, “Enantioselective OTUD7B fragment discovery through chemoproteomics screening and high-throughput optimisation” (Communications Chemistry, 2025)

Tests used:
Assay in all cases: log2 ratio of Biotin-Ahx-Ub-VS probe labelling (fragment/DMSO); higher = less target engagement (more negative = stronger competition), active = hit call of the paper (q ≤ 0.05, log2 ratio ≤ -1)
Conditions in all cases: compound concentration: 200 uM; treatment time: 3 h
[1] = molecular target: T1, USP42 (UniProt Q9H9J4)
T1 sequence (whole entry): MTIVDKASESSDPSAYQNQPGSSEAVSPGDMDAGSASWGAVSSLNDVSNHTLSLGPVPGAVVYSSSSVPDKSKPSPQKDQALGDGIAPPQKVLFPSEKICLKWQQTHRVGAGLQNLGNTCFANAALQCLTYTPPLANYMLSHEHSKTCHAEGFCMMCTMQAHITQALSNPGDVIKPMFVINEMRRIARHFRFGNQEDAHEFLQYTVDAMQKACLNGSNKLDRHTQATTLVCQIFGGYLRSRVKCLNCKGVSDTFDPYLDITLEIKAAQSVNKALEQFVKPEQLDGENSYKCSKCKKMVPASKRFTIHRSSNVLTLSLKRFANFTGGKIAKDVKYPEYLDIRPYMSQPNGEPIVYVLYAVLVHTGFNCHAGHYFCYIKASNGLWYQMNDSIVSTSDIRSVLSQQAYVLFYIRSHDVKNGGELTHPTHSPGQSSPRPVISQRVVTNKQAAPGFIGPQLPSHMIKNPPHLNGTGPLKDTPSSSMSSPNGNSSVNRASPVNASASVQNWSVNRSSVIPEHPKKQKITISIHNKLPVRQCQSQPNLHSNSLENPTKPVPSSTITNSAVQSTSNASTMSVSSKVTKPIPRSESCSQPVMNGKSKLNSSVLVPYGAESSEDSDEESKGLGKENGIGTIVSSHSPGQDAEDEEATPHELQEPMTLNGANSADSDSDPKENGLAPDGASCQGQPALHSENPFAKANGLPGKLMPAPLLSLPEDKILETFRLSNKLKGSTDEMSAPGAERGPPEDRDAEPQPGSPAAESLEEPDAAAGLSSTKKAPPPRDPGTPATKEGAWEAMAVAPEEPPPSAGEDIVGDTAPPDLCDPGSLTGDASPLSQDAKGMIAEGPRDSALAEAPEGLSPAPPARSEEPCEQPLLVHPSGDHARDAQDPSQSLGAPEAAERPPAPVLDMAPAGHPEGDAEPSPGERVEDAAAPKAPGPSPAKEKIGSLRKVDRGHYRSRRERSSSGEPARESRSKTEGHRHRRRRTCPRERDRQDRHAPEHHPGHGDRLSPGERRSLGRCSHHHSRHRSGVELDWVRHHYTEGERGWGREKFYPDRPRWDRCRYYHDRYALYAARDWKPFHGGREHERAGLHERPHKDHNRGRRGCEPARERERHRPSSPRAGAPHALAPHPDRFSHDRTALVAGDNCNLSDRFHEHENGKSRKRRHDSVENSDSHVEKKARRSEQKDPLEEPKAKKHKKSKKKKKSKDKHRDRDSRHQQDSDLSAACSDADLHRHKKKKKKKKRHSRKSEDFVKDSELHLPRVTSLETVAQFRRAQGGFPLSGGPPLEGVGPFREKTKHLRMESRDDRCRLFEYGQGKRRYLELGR
Method in brief: (§1)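 Using Biotin-Ahx-Ub-VS at 0.5 µM final for 1 h, DUBs were labelled in HEK293T lysate (495 µg per sample) that had first been treated in triplicate with fragment at 200 µM or vehicle for 3 h. NeutrAvidin enrichment, LysC and trypsin digestion and diaPASEF LC-MS/MS followed. Spectronaut label-free quantities were global-median-normalised. Values are average log2 fragment/vehicle ratios by unpaired t-test, using proteins with ≥2 unique peptides.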

[2] = molecular target: USP46 (UniProt P62068)
USP46, sequence (P62068 whole entry): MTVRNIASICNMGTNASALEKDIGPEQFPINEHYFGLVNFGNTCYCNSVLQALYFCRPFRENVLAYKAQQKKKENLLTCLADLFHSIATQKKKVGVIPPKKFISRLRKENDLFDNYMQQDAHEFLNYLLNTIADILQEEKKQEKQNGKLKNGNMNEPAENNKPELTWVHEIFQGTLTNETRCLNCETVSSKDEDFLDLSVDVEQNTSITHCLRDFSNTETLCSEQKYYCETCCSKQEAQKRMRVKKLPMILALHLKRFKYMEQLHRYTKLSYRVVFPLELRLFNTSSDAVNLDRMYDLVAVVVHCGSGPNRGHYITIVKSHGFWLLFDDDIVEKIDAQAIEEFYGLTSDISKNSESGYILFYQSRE
Method in brief: as §1

[3] = molecular target: T2, USP47 (UniProt Q96K76)
T2 sequence (whole entry): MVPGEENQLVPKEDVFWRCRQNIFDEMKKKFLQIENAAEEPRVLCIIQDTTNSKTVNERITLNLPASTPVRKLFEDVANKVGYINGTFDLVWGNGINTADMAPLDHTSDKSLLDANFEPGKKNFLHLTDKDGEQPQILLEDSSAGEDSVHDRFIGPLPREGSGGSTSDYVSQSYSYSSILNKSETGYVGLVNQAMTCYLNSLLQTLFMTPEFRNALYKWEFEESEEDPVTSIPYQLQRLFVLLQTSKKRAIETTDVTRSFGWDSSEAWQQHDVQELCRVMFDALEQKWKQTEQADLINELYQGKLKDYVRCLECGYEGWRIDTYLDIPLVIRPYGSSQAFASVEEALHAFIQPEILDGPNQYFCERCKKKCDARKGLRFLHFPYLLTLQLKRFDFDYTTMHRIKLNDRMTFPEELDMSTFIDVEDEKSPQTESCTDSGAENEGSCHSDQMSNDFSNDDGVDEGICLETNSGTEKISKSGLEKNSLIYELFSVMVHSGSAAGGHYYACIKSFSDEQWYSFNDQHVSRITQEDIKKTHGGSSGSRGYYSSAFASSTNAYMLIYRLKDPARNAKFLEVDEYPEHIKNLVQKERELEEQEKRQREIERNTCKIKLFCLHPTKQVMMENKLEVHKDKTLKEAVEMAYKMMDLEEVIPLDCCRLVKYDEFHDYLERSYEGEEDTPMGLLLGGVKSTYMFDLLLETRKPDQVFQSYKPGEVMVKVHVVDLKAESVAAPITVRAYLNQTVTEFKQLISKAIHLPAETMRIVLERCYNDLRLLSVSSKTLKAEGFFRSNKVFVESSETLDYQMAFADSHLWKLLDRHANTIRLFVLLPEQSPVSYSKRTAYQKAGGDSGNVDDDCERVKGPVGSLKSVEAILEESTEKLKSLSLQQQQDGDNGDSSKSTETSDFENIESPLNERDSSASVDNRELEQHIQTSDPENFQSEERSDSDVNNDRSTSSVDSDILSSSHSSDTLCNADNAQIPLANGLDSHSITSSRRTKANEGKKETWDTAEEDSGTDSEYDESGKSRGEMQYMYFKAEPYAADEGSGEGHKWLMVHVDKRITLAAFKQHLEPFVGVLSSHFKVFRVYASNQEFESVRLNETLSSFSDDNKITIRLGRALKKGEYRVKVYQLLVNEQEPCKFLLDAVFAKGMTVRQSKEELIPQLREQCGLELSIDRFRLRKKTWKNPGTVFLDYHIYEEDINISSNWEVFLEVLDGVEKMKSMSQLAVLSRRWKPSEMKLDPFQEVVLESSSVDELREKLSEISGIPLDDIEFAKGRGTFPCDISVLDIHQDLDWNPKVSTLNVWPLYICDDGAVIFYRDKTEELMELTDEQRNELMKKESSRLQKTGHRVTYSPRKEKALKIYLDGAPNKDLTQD
Method in brief: as §1

[4] = molecular target: T3, USP48 (UniProt Q86UV5)
T3 sequence (whole entry): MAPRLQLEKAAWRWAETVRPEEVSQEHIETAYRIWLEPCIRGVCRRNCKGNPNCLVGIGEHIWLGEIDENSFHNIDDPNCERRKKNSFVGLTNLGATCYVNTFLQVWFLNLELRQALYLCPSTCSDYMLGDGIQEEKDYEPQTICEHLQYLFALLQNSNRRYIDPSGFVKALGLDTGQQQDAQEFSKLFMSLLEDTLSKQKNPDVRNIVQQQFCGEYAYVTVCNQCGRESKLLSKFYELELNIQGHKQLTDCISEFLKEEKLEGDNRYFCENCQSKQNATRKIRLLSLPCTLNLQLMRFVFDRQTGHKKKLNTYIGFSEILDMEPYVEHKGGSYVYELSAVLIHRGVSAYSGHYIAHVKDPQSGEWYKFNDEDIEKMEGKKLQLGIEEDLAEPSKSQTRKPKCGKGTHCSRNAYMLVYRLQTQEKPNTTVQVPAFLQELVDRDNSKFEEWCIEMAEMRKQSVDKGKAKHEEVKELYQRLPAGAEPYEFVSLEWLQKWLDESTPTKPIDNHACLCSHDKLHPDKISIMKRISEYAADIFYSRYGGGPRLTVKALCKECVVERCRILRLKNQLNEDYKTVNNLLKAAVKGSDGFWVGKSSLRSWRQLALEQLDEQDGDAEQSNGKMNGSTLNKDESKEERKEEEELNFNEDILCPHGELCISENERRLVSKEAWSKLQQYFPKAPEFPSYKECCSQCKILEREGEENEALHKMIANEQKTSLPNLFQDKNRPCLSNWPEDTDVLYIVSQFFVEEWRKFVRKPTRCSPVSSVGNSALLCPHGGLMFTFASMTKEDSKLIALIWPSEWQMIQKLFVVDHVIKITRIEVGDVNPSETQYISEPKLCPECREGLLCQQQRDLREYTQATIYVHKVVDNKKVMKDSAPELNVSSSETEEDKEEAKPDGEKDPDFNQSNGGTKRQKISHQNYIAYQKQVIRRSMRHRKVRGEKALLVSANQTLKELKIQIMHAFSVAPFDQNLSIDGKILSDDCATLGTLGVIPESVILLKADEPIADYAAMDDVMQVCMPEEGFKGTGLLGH
Method in brief: as §1

[5] = molecular target: T4, USP5 (UniProt P45974)
T4 sequence (whole entry): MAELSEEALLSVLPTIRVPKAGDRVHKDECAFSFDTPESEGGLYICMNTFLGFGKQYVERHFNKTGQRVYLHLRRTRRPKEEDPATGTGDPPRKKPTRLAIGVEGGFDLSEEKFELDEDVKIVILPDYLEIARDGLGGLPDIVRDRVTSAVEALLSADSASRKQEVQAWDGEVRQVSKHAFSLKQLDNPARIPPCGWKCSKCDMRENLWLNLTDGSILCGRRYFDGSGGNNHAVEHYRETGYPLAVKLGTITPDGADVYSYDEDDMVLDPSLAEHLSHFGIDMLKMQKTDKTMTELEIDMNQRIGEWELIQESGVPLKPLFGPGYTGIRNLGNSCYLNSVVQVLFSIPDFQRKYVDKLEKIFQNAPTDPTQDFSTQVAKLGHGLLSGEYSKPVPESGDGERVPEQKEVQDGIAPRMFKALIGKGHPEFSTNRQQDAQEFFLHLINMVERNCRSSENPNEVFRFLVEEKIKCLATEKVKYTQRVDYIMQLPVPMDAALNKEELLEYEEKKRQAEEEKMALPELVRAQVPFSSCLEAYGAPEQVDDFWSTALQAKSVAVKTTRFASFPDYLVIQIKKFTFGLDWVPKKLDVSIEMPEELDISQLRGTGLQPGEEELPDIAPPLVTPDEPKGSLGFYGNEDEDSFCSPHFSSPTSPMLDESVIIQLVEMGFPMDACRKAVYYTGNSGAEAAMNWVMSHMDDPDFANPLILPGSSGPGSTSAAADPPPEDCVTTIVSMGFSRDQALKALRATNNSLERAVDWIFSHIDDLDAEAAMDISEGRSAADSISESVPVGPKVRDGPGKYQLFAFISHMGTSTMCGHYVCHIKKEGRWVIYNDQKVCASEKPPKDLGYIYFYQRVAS
Method in brief: as §1

[6] = molecular target: USP54 (UniProt Q70EL1)
USP54, sequence (Q70EL1 whole entry): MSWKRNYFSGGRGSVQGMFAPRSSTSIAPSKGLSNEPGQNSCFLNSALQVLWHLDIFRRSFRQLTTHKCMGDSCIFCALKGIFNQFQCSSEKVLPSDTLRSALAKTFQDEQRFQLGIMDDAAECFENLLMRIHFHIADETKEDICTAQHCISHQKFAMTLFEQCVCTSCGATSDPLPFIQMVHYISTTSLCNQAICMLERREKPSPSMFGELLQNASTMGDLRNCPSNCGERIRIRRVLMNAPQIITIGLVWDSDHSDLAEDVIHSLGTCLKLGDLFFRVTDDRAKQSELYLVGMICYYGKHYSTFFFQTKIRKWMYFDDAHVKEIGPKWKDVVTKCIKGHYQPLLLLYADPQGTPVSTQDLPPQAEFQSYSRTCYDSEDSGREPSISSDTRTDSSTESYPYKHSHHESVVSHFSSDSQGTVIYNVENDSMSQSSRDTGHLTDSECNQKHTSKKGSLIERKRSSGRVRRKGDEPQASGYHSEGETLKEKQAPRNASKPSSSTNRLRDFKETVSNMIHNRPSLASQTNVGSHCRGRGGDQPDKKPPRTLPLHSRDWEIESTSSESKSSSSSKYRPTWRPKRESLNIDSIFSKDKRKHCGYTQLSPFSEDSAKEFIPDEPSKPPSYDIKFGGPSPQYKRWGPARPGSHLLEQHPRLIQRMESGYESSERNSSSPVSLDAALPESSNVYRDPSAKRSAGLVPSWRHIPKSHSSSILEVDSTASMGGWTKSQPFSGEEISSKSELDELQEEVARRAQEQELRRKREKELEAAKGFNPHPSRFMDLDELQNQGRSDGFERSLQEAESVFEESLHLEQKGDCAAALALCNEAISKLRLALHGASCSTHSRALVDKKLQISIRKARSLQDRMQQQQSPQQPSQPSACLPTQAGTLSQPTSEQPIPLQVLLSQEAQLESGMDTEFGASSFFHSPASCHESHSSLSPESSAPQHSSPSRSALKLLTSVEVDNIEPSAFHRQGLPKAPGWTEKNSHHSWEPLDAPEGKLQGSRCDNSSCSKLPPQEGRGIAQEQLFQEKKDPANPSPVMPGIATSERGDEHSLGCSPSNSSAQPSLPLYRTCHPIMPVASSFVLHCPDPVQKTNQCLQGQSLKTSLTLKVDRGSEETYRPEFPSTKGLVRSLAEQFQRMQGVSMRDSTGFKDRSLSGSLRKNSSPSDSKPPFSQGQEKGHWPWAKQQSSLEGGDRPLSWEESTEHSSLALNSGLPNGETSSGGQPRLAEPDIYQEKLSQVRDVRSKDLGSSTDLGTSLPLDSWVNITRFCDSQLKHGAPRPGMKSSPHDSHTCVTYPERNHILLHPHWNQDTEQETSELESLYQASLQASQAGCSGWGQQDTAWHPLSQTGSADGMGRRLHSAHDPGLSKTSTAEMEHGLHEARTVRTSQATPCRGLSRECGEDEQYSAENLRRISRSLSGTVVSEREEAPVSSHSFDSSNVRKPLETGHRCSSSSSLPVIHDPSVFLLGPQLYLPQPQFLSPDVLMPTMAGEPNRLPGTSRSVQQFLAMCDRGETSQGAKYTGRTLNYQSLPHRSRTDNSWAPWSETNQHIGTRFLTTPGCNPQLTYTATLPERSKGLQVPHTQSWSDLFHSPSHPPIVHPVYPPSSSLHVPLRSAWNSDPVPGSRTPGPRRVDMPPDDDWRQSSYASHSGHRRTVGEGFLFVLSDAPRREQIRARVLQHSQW
Method in brief: as §1

[7] = molecular target: USP7 (UniProt Q93009)
USP7, sequence (Q93009 whole entry, looked up): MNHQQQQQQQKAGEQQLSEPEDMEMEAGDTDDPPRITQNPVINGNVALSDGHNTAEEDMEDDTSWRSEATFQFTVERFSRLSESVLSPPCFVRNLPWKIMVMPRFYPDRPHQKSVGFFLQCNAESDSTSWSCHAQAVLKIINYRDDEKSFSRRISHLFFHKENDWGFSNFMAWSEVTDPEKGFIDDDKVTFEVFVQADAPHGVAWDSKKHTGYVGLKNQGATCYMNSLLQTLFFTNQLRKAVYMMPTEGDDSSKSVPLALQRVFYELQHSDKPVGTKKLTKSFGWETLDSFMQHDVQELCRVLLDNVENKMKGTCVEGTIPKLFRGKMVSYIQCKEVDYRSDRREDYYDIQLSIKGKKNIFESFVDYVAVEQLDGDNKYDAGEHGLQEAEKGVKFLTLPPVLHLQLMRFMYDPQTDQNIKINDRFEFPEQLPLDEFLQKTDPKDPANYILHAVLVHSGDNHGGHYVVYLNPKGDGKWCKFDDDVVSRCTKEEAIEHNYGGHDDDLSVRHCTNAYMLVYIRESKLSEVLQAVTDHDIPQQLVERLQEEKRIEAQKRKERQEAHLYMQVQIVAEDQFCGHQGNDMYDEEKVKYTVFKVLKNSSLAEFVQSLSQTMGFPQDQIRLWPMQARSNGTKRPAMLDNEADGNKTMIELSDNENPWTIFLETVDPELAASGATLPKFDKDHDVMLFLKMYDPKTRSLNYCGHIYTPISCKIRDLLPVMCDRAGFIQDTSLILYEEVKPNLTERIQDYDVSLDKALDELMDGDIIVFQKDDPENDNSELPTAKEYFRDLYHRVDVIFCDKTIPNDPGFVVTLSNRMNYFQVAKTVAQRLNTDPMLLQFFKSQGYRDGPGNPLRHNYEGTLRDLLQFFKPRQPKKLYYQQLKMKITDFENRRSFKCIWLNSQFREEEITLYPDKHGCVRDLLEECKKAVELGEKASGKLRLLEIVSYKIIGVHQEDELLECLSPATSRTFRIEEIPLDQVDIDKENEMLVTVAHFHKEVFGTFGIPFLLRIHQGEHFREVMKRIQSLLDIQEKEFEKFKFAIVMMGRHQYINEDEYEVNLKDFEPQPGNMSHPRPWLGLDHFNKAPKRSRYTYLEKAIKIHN
Method in brief: as §1

[8] = molecular target: T5, USP8 (UniProt P40818)
T5 sequence (whole entry): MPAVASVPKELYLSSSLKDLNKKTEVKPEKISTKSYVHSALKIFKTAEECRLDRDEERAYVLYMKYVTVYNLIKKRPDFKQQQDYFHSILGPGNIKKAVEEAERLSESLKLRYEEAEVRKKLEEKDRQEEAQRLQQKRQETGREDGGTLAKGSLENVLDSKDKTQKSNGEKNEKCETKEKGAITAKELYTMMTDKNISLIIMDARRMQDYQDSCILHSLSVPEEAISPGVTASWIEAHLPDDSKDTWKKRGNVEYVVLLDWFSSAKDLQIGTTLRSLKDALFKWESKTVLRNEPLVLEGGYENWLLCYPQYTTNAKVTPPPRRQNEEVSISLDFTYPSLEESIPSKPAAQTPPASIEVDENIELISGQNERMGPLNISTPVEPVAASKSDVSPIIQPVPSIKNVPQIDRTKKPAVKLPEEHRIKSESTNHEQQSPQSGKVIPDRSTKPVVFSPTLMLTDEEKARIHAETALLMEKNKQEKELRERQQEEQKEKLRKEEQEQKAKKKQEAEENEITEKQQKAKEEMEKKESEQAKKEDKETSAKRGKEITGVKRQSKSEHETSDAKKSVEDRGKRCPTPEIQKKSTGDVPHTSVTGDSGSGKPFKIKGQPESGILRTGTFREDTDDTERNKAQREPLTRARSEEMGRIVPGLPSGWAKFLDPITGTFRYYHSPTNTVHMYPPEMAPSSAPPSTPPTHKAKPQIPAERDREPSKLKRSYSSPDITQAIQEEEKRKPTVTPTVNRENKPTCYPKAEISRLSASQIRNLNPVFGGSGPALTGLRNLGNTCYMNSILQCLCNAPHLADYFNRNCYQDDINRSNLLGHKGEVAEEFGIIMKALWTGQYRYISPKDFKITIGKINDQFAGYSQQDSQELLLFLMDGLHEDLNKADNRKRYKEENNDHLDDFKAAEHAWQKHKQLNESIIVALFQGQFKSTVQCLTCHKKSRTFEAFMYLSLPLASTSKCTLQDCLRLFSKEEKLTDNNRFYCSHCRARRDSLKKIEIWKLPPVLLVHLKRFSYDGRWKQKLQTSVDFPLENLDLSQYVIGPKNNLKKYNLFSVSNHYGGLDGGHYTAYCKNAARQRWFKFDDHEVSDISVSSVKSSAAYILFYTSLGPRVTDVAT
Method in brief: as §1

Measured: log2 ratio of Biotin-Ahx-Ub-VS probe labelling

Cc1cccc(C(CNC(=O)CCl)N2CCOCC2)c1.Cl (stereo not drawn)
inactive: [1] -0.208 | [2] 0.086 | [3] 0.268 | [4] -0.106 | [5] -0.22 | [6] -0.0536 | [7] -0.244 | [8] -0.417
